GLP-1R agonist – GLP-1 receptor (human) agonism. P43220. HEK293 GLP-1R CRE-luciferase, luminescence, 4-6 h; cells express a hypersensitive GLP-1R form. Potency, µM (top dose mostly 45.6 µM), for the others: top-dose activation, hits mostly activators. 380,000 tested, 0.007% active. AID 624172; also: % of control where 0% means no effect
Target sequence (P43220 whole entry, looked up): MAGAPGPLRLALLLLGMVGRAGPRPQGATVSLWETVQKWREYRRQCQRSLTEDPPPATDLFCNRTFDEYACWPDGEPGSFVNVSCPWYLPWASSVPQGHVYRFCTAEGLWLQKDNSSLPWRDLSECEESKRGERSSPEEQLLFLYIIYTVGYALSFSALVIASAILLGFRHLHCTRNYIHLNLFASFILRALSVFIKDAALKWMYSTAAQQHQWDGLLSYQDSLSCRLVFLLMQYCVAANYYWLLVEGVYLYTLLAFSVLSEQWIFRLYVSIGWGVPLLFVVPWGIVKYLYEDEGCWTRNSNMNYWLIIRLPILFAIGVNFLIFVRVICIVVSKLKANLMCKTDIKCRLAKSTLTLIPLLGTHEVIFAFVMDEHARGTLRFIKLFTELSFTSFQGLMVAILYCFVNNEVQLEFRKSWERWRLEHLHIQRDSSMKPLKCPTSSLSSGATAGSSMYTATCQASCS
GLP-1R inv ag – GLP-1 receptor (human) inverse agonism; HEK293 GLP-1R CRE-luciferase, luminescence, 24 h; GLP-1R form is constitutively active; Potency, µM (highest dose often 38.3 µM), for inactives: top-dose activity change, negative = inhibition, actives largely listed as inhibitors; 410,000 tested, 1.6% active; P43220; also: % is scaled to controls: 0 for no effect and ±100 for the full control effect; nearly all actives have a fitted effect of over 55% in size
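Using stably transfected HEK293 (constitutively active GLP-1R, cAMP-luciferase reporter), compounds were incubated 24 hr and luciferase measured by luminescence.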
HEK293 tox – cytotoxicity counter-screen for GLP-1 receptor inverse agonists | HEK293 cAMP-luciferase reporter cells, luminescence, 24 h | Potency, µM (series often up to 38.3 µM), without a hit: at the top dose activity change, negative = inhibition, actives largely listed as inhibitors | 410,000 tested, 0.13% active | AID 624418;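 also: loss of luciferase light is scored as toxicity; % is scaled to controls: 0 for no effect and ±100 for the full control effect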
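Compound-treated cells are incubated 24 hr at 37 deg C under 5% CO2 after a 12 hour attachment period, then luciferase detection reagent is added and luminescence is measured following 12 min at room temperature; lowered signal indicates toxicity.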
PTHR1 ag – agonists of human PTHR1 parathyroid hormone receptor; HEK293 GP2 PTHR1 cells, GloSensor cAMP luminescence, 1 h; Q03431; Potency, µM (series often up to 115 µM), inactives show at the top dose activation, usual class: activators; 410,000 tested, 0.075% active; also: nearly all actives have a fitted effect of over 55% in size
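HEK-293-derived GP2 cells expressing PTHR1 and a GloSensor cAMP reporter, 3,000/well, plated overnight, given luciferin plus IBMX (each 0.5 mM as added) for 1 h at 37 °C, then compound for 1 h at 37 °C. Luminescence was read after 15 min at room temperature.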
* hit, by the source's call; i = inactive; ? = inconclusive; · = no result given; [ ] = another dose, or the depositor's remark. In the library only some 1.7% were active in any assay of this set; here they are far more common. Calls follow the shape of the dose curve; as a rule, active = well fitted curve in the direction sought with a large enough effect; inconclusive = small, poorly fitted or top-dose-only effect, or another doubt; inactive = no such curve, though single readings can be large; an effect the other way counts as inactive or inconclusive. Potency is read from the fitted curve at half-maximal effect.

SMILES	GLP-1R agonist	GLP-1R inv ag	HEK293 tox	PTHR1 ag
Cc1c(C(=O)OCC(=O)N2CCCC(C)C2)oc2ccccc12 (centres undefined)	15.7%	10µM*	10.5%	i
COc1ccc(C(C(=O)NC(C)(C)C)n2c(=O)c(-c3cc4ccccc4[nH]3)nc3ccccc32)cc1 (centres undefined)	·	10µM*	i	-11.1%
CCOC(=O)CSc1nc2cc3c(cc2c(=O)n1CCCC(=O)NCc1ccc2c(c1)OCO2)OCO3	·	7.2%	-3.5%	i
Cc1cc2nc(-c3ccc[nH]c3=O)[nH]c2cc1C	15.9%	3.55µM*	73.9%	-9.8%
COc1cccc(Cn2c(=O)n(-c3ccccc3C)c(=O)c3c2c2cc(C)ccc2n3C)c1	-1.4%	?	-10.0%	-73.5%
Cc1cc(C(=O)CSc2nc(N)cc(N)n2)c(C)n1CCc1ccc(F)cc1	2.4%	5.62µM*	-24.9%	-26.0%[57.5 µM]
COC(=O)c1cccc(NC(=O)/C=C/c2ccc3c(c2)OCO3)c1	-18.9%	3.55µM*	-21.0%	-30.5%
Cc1ccc(C)c(NC(=O)C(Cc2ccccc2)N2Cc3ccccc3C2=O)c1 (centres undefined)	·	?	-1.3%	i
CCOc1ccc(C(C)=O)cc1COC(=O)CNC(=O)C12CC3CC(CC(C3)C1)C2	20.0%	3.55µM*	-4.6%	-21.5%
Cc1ccc2ccc(C(Nc3ccccc3)c3ccc(C(C)C)cc3)c(O)c2n1 (centres undefined)	·	3.55µM*	-5.7%	-48.9%
CC(=O)c1ccc(NC(=O)CSc2nccn2Cc2ccc3c(c2)OCO3)cc1	·	5.9%	-3.3%	-20.7%
O=c1cc2nc(-c3ccccc3F)nc(SCc3ccc(Br)cc3)n2[nH]1	·	-10.3%	6.5%	-26.5%
CCCN(C(=O)c1cc2c(=O)oc3ccccc3c2s1)c1ccccc1C	-0.3%	3.6%	-1.1%	-30.5%
O=C1NC[C@@H](Cc2cccc3ccccc23)N(CC2(c3ccccc3)CC2)C1=O	-3.2%	11.2µM*	2.7%	-92.6%
O=C(NC(c1ccc(F)cc1)c1ccc2ccccc2n1)C1CCN(CCOc2ccc(Cl)cc2Cl)CC1 (centres undefined)	-5.9%	?	11.2µM*	i
CCOC(=O)c1[nH]c(C)c(CCC(=O)N2CCN(c3cc(Cl)ccc3C)CC2)c1C	·	?	5.8%	-15.8%
CCCN(CCC)Cc1c(C(=O)N/N=C/C(C)=C\c2ccco2)nnn1-c1nonc1N	0.3%	3.55µM*	-29.9%	-11.6%
Cc1ccc(N(C)S(=O)(=O)c2cccc(C(=O)NCC(c3ccco3)N3CCCC3)c2)cc1 (centres undefined)	-3.8%	10µM*	2.6%	-15.9%
CC1(C)C([N+](=O)[O-])C(c2ccc(F)cc2)NC(c2ccc(F)cc2)C1[N+](=O)[O-] (centres undefined)	-1.5%	10µM*	25.3%	-7.2%
CCOC(=O)c1cnc2ccc(OCC)cc2c1N1CCN(c2ccccc2F)CC1	·	?	-9.6%	-15.1%
CC1CC(C)CN(S(=O)(=O)N2CCCC(C(=O)NCc3ccccc3Cl)C2)C1 (centres undefined)	-4.6%	?	5.3%	-28.3%
CN(C)CCCN(C(=O)c1ccc2c(c1)CCCC2)c1nc2ccc(Cl)cc2s1	-47.3%	5.01µM*	-25.2%	-5.7%
CC(Sc1ncc(S(=O)(=O)c2ccc(C(C)C)cc2)c(N)n1)C(=O)Nc1ccccc1 (centres undefined)	-4.5%	?	-13.1%	-25.8%
Cc1nc(N2CCCCC2)c2c(C)c(C(=O)Nc3cccc(C(F)(F)F)c3)sc2n1	9.5%	?	-20.3%	-42.2%
CCN(CC)CC(=O)Nc1ccc2c(c1)N(C(=O)CN(CC)CC)c1ccccc1CC2	20.5%	38.6%	3.98µM*	i
SMILES	GLP-1R agonist	GLP-1R inv ag	HEK293 tox	PTHR1 ag
CC(C)Oc1ccccc1C1Nc2ccccc2C(=O)N1c1ccc2c(c1)OCCO2 (centres undefined)	-9.3%	10µM*	23.3%	-18.1%[57.5 µM]
CCOC(=O)C1CCN(c2c(C(=O)c3ccc(C)cc3)cnc3ccc(F)cc23)CC1	·	-20.7%	-6.2%	-3.4%
COc1ccc(-c2nc3ccc(C4=C(C)CC(=O)NN4)cc3[nH]2)cc1	28.9%	·	·	·
Cc1cccc(-n2ncc3c(NC4CCCCC4)ncnc32)c1	6.2%	?	-8.5%	-43.8%
CNC(=O)C1CCC(Cn2c(=O)c3sccc3n(CC(=O)Nc3cc(C)cc(C)c3)c2=O)CC1 (centres undefined)	·	7.4%	-7.2%	2.2%
CCc1cccc(NS(=O)(=O)c2ccc3c(c2)NC(=O)C(C)S3)c1 (centres undefined)	11.0%	11.2µM*	1.1%	-27.8%
CCc1ccc(NC(=O)CC2C(=O)N(c3cccc(OC)c3)C(=O)N2C2CCCC2)cc1 (centres undefined)	·	?	-15.1%	-32.3%
COc1cccc(OCC(O)CN2CCN(c3ccc(Cl)cc3)CC2)c1 (centres undefined)	-0.9%	10µM*	0.8%	-13.4%
Cc1nn(-c2ccccc2)c(Cl)c1C1C(C#N)=C(N)OC2=C1C(=O)CC(C)(C)C2 (centres undefined)	2.0%	?	?	-6.6%
CCC(=O)Nc1nc(CC(=O)Nc2ccccc2OC)cs1	-1.8%	19.3%	1.3%	i
Cc1ccc(SCC(=O)NC2CC3CCC(C2)N3C)cc1 (centres undefined)	7.1%	-27.9%	-1.0%	i
Cc1ccc(-c2noc(CN(C(=O)CCCCCN3C(=O)c4ccccc4C3=O)C(C)C)n2)cc1	3.4%	6.31µM*	-7.0%	-74.3%[57.5 µM]
COc1ccc(C(=O)Cn2c(=O)n3nc(CCn4nc(C)cc4C)nc3c3cc(OC)c(OC)cc32)cc1	·	-29.9%	-14.2%	?
CCc1ccccc1-n1nnc(-c2nsc(NC(=O)c3ccc(C)c(C)c3)n2)c1C	·	1.12µM*	0.2%	-30.9%
Cc1ccc(C2=NN(C(=O)c3cccs3)C(c3ccccc3O)C2)cc1 (centres undefined)	-8.8%	9.5%	-16.1%	-60.7%
CCCCCNC(=O)C(c1ccccc1)n1c(=O)c(-c2cc3ccccc3[nH]2)nc2ccccc21 (centres undefined)	·	?	i	-13.5%
Cc1cccc(C(=O)Nc2ccc3nc(SCC(=O)N4CCCC4)sc3c2)c1	·	10.8%	-10.9%	-24.2%
OCCN1CCN(c2nc(-c3ccccc3)c3cc(Cl)ccc3n2)CC1	-19.8%	3.55µM*	117.3%	-17.5%
O=c1[nH]c(/C=C\c2cccc(O)c2)nc(O)c1[N+](=O)[O-]	-1.0%	4.4%	-0.1%	i
COc1ccccc1C(=O)NC(=O)COC(=O)Cc1n[nH]c(=O)c2ccccc12	1.4%	39.0%	12.8%	50.1µM*
COC(=O)CNC(c1ccccc1)c1cc(Cl)ccc1NC(=O)c1cccc(Cl)c1 (centres undefined)	-18.1%	10µM*	-9.2%	-10.6%
CCOC(=O)C1=C(c2ccccc2)N=c2s/c(=C\c3cccc(O)c3)c(=O)n2C1c1cccs1 (centres undefined)	-1.2%	11.2µM*	-10.4%	i
O=C(NC(c1ccccc1)c1ccc2ccccc2n1)C1CCN(CCOc2ccc(Cl)cc2)CC1 (centres undefined)	-20.1%	11.2µM*	-5.2%	-93.4%
